Source: ChEMBL document CHEMBL1961873, “Compounds: GSK PKIS; Assays: Nanosyn kinase panel” (2012)

Key:
[1] = target: Ribosomal protein S6 kinase alpha-6 (Homo sapiens) (UniProt Q9UK32); conditions: at 1 µM;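 further: each value is a mean inhibition of RSK4 from a GSK PKIS panel screen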
[2] = target: T1, Serine/threonine-protein kinase Sgk1 (Homo sapiens) (UniProt O00141); conditions: at 0.1 µM
T1 sequence (whole entry): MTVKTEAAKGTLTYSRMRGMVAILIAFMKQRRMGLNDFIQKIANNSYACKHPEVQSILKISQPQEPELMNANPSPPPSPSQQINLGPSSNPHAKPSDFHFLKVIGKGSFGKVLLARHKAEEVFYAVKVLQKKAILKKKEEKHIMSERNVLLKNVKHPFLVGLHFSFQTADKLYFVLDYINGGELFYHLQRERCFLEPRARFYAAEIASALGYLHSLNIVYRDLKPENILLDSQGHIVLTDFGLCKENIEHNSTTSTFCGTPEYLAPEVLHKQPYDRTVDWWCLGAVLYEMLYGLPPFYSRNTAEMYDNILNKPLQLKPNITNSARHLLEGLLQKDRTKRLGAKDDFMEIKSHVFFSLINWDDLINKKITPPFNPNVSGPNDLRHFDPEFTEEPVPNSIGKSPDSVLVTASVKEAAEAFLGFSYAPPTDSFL

[3] = target: T1, Serine/threonine-protein kinase Sgk1 (Homo sapiens); conditions: at 1 µM
[4] = target: T2, Serine/threonine-protein kinase Sgk2 (Homo sapiens) (UniProt Q9HBY8); conditions: at 0.1 µM
T2 sequence (whole entry): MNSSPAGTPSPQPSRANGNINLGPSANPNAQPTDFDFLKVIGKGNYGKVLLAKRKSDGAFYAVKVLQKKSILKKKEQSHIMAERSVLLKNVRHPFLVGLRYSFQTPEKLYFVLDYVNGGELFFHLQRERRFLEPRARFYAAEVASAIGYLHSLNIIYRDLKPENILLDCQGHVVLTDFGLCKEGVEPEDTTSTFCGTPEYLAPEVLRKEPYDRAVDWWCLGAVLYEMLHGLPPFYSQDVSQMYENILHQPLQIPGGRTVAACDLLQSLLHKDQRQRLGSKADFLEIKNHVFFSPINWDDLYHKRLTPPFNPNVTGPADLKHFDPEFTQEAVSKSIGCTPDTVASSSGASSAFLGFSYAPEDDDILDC

[5] = target: T2, Serine/threonine-protein kinase Sgk2 (Homo sapiens); conditions: at 1 µM
[6] = target: T3, Serine/threonine-protein kinase Sgk3 (Homo sapiens) (UniProt Q96BR1); conditions: at 0.1 µM
T3 sequence (whole entry): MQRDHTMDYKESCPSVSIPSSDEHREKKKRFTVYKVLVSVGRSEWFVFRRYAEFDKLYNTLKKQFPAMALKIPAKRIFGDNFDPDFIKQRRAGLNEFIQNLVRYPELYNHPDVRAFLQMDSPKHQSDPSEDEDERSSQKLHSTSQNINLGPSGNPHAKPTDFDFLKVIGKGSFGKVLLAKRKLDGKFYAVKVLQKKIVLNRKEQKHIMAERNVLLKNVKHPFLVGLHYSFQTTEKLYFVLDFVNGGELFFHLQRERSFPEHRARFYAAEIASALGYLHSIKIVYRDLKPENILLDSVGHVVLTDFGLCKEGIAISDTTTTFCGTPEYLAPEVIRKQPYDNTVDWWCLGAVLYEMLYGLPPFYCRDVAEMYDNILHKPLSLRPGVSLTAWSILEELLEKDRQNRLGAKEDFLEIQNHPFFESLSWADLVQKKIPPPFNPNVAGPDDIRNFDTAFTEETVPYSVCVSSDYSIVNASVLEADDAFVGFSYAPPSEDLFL

[7] = target: T3, Serine/threonine-protein kinase Sgk3 (Homo sapiens); conditions: at 1 µM
[8] = target: 5'-AMP-activated protein kinase catalytic subunit alpha-1 (Homo sapiens) (UniProt Q13131); conditions: at 0.1 µM
5'-AMP-activated protein kinase catalytic subunit alpha-1 (Homo sapiens), sequence (Q13131 whole entry, looked up): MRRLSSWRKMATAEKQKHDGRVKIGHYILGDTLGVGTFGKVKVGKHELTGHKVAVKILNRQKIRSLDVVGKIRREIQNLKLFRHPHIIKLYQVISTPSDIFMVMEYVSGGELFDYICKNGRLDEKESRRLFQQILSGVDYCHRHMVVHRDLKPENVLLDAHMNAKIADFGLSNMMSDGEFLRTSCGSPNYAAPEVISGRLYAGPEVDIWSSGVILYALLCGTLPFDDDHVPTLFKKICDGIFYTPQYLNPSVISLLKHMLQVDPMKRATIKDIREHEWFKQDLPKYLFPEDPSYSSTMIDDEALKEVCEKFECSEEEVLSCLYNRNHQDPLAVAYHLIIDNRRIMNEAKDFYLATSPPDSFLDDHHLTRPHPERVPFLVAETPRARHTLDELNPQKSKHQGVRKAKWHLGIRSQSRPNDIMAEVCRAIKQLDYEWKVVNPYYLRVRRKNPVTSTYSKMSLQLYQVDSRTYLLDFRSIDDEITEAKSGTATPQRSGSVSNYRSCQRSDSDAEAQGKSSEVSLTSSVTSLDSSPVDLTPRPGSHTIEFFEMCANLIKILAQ

[9] = target: 5'-AMP-activated protein kinase catalytic subunit alpha-1 (Homo sapiens) (UniProt Q13131); conditions: at 1 µM
[10] = target: 5'-AMP-activated protein kinase catalytic subunit alpha-2 (Homo sapiens) (UniProt P54646); conditions: at 0.1 µM
5'-AMP-activated protein kinase catalytic subunit alpha-2 (Homo sapiens), sequence (P54646 whole entry, looked up): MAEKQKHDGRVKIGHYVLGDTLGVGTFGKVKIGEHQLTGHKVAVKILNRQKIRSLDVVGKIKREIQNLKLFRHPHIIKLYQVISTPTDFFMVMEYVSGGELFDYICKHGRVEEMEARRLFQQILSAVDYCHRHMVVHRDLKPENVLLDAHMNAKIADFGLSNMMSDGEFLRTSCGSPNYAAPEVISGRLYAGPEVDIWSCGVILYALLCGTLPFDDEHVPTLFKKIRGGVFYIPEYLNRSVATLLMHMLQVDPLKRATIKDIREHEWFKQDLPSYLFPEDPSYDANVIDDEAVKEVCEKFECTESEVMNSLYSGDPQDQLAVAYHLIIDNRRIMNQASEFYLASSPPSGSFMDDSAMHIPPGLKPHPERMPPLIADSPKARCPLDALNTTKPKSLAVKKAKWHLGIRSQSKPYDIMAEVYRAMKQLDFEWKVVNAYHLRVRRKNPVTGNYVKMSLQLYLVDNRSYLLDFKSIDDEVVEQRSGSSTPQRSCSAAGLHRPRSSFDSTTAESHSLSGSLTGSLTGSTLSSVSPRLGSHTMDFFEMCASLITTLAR

[11] = target: 5'-AMP-activated protein kinase catalytic subunit alpha-2 (Homo sapiens) (UniProt P54646); conditions: at 1 µM
[12] = target: T4, NUAK family SNF1-like kinase 1 (Homo sapiens) (UniProt O60285); conditions: at 0.1 µM
T4 sequence (whole entry): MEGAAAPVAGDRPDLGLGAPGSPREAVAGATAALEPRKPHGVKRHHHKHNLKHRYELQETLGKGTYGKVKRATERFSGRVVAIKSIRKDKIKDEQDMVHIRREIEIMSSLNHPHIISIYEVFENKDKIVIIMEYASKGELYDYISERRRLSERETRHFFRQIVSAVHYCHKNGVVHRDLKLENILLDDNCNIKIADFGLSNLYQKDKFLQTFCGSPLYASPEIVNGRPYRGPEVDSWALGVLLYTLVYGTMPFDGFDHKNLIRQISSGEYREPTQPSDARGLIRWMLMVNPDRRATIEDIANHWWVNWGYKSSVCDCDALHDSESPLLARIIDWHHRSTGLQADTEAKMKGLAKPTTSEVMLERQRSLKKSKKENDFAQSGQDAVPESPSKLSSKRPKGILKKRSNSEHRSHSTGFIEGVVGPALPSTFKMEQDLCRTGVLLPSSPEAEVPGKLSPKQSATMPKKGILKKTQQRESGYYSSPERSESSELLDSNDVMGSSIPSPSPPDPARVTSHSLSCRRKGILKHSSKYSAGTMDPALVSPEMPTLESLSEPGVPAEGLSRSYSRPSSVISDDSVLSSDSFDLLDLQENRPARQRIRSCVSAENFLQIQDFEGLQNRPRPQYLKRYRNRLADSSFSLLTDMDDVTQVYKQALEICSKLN

[13] = target: T4, NUAK family SNF1-like kinase 1 (Homo sapiens); conditions: at 1 µM
[14] = target: T5, Serine/threonine-protein kinase BRSK1 (Homo sapiens) (UniProt Q8TDC3); conditions: at 0.1 µM
T5 sequence (whole entry): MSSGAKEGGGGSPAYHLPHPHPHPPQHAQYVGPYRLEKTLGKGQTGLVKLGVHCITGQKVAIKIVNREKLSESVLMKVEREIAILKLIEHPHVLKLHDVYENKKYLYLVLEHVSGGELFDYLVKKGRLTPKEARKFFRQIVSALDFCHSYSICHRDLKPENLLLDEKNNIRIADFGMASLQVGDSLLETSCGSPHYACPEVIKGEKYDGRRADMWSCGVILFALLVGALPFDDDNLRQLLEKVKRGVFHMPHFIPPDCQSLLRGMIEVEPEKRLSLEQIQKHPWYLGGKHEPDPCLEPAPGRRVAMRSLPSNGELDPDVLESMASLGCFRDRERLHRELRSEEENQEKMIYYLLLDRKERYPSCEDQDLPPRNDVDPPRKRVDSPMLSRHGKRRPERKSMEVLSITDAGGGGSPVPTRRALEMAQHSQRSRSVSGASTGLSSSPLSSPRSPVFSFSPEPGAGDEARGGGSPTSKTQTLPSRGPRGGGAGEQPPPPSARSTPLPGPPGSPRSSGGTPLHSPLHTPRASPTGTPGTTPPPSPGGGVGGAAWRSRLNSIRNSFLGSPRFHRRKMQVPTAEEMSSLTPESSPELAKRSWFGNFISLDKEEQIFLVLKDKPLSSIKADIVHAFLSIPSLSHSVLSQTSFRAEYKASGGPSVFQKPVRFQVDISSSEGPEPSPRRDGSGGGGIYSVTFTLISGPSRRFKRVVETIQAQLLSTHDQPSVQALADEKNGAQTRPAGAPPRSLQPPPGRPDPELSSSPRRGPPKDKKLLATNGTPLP

[15] = target: T5, Serine/threonine-protein kinase BRSK1 (Homo sapiens); conditions: at 1 µM
[16] = target: T6, Serine/threonine-protein kinase BRSK2 (Homo sapiens) (UniProt Q8IWQ3); conditions: at 0.1 µM
T6 sequence (whole entry): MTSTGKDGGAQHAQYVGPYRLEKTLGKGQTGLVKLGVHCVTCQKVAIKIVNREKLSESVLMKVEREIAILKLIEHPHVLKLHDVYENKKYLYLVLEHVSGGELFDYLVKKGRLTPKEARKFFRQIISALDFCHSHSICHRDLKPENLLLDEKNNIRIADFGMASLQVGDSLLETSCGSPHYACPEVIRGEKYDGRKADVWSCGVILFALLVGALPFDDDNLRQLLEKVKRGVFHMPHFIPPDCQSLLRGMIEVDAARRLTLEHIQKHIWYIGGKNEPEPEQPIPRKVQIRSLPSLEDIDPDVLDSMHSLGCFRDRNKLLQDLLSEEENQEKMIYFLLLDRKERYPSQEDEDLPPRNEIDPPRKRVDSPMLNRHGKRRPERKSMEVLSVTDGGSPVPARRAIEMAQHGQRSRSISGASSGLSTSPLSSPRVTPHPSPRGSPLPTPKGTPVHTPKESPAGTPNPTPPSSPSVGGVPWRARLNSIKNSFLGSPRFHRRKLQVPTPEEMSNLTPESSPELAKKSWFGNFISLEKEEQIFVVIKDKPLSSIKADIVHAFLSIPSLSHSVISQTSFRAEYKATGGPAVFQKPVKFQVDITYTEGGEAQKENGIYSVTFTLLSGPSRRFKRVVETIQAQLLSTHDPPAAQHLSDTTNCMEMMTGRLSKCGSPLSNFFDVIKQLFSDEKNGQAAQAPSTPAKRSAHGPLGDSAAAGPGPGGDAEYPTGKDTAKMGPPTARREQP

[17] = target: T6, Serine/threonine-protein kinase BRSK2 (Homo sapiens); conditions: at 1 µM
[18] = target: Calcium/calmodulin-dependent protein kinase type 1D (Homo sapiens) (UniProt Q8IU85); conditions: at 0.1 µM
Calcium/calmodulin-dependent protein kinase type 1D (Homo sapiens), sequence (Q8IU85 whole entry, looked up): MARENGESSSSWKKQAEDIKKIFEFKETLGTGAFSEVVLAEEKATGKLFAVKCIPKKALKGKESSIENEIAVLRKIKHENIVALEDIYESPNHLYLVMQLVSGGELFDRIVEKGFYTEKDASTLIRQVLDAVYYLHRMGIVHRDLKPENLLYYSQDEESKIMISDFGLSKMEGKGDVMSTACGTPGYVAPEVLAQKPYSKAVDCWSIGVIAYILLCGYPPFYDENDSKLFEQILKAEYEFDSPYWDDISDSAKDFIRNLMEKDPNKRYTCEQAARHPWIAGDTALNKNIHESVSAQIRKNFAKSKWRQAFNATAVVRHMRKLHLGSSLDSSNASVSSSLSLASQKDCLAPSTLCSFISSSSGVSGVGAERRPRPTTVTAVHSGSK

[19] = target: Calcium/calmodulin-dependent protein kinase type 1D (Homo sapiens) (UniProt Q8IU85); conditions: at 1 µM
[20] = target: Calcium/calmodulin-dependent protein kinase type II subunit alpha (Homo sapiens) (UniProt Q9UQM7); conditions: at 0.1 µM;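 further: reported values are averages (mean inhibition of CAMK2A)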
Calcium/calmodulin-dependent protein kinase type II subunit alpha (Homo sapiens), sequence (Q9UQM7 whole entry): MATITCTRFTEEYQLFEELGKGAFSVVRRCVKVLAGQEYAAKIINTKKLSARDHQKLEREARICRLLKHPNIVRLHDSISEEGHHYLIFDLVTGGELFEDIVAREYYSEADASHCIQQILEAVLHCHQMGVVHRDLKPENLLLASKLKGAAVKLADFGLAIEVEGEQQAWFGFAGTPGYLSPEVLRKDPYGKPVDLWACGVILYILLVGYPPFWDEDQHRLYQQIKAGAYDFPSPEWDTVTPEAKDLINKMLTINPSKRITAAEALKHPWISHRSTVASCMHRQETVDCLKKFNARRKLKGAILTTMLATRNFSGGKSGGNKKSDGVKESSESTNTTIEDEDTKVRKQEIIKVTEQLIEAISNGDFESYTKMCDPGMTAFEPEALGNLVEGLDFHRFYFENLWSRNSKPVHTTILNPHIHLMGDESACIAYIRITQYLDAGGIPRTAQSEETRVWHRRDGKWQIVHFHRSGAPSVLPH

Ribosomal protein S6 kinase alpha-6 (Homo sapiens), sequence (Q9UK32 whole entry): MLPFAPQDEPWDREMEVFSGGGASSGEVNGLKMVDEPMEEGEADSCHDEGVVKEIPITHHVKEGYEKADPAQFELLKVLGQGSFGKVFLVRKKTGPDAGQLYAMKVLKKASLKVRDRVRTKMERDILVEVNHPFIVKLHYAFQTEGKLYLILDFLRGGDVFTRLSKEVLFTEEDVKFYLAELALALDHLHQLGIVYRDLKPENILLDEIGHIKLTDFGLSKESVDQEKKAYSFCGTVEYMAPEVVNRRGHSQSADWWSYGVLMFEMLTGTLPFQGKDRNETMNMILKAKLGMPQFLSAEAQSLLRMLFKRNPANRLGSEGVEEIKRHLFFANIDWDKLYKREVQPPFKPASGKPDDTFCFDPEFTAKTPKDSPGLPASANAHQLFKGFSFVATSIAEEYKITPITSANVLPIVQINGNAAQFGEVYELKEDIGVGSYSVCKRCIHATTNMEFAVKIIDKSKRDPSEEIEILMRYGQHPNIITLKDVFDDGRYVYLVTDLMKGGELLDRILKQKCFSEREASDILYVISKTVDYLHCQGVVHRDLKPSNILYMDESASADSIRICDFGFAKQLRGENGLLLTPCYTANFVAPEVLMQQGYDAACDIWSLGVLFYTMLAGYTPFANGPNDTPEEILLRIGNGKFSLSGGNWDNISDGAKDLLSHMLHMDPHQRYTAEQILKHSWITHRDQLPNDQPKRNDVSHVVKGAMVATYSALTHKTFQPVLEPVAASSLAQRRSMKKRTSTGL

| Compound | inhibition [1] [%] | inhibition [2] [%] | inhibition [3] [%] | inhibition [4] [%] | inhibition [5] [%] | inhibition [6] [%] | inhibition [7] [%] | inhibition [8] [%] | inhibition [9] [%] | inhibition [10] [%] | inhibition [11] [%] | inhibition [12] [%] | inhibition [13] [%] | inhibition [14] [%] | inhibition [15] [%] | inhibition [16] [%] | inhibition [17] [%] | inhibition [18] [%] | inhibition [19] [%] | inhibition [20] [%] |
| --- | --- | --- | --- | --- | --- | --- | --- | --- | --- | --- | --- | --- | --- | --- | --- | --- | --- | --- | --- | --- |
| CS(=O)(=O)Nc1ccc(-c2ccc3c(NC(=O)C4CC4)n[nH]c3c2)cc1 | 3.46 | 3.96 | 2.95 | 0.2 | 4.06 | 2.22 | 0.14 | 3.58 | 6.37 | 10.3 | 40 | -6.19 | 2.46 | 3.42 | 5.22 | 2.03 | 4.96 | 0.46 | 1.58 | 4.36 |
| CC1=C(C(=O)Nc2ccc3[nH]ncc3c2)C(c2ccc(F)cc2)N=C(c2ccc(C(F)(F)F)nc2)N1 (stereo not given) | 0.46 | 1.43 | 2.75 | 2.27 | 4.47 | 4.38 | 2.31 | 1.92 | 8.74 | 0.84 | 4.16 | 2.72 | -3.57 | 1.01 | 3.19 | 0.18 | 5.63 | 0.25 | 1.37 | 0.55 |
| CNC(=O)c1ncccc1Nc1nc(Nc2cc3c(cc2OC)CCCN3C(=O)CN(C)C)nc2[nH]ccc12 | 19.7 | 2.04 | 2.57 | 0.57 | 1.29 | 4.05 | 4.49 | 5.47 | 6.88 | 3.31 | 8.1 | 5.36 | 8.33 | 3.14 | 4.58 | 3.37 | 4.64 | 1.94 | 12.9 | 4.09 |
